Records with an inconclusive call do not appear. Activity calls are given as the source filed them. Unless noted, calls come from the whole dose curve; as a rule, active = well fitted curve in the direction sought with a large enough effect; inconclusive = small, poorly fitted or top-dose-only effect, or another doubt; inactive = no such curve, though single readings can be large; an effect the other way counts as inactive or inconclusive.
Legend:
[1] = target: Catechol O-methyltransferase (Homo sapiens) (UniProt P21964); assay: Confirmatory Screen for Target Class Profiling of Small Molecule Inhibitors of Methyltransferases (AID 1745852; calls by dose curve; note: potency is the fitted concentration of half-maximal effect; for activity change, negative = inhibition: % is set by controls: 0 for no effect and ±100 for the full control effect); conditions: MTase-Glo luminescence, SAH detection, recombinant enzyme; measured here: COMT max response; stronger effect = lower value
[2] = target: Guanidinoacetate N-methyltransferase (Homo sapiens) (UniProt Q14353); assay: as above; conditions: MTase-Glo luminescence, SAH detection, recombinant enzyme; activity change, negative = inhibition: at 57.3 µM (top of the series) unless noted; series mostly up to 57.3 µM
[3] = target: Nicotinamide N-methyltransferase (Homo sapiens) (UniProt P40261); assay: as above; conditions: MTase-Glo luminescence, SAH detection, recombinant enzyme; measured here: NNMT max response; stronger effect = lower value
[4] = target: Phenylethanolamine N-methyltransferase (Homo sapiens) (UniProt P11086); assay: as above; conditions: MTase-Glo luminescence, SAH detection, recombinant enzyme; measured here: PNMT max response; stronger effect = lower value
[5] = Primary qHTS for inhibitors of nuclear receptor binding SET domain protein 2 (NSD2) in an RCH-ACV wild type WT cells (2C) (AID 1645877); conditions: RCH-ACV (leukaemia line) NSD2 WT (2C) viability, CellTiter-Glo, 72 h; series mostly up to 44.9 µM; note: nearly all actives have a fitted effect of over 70% in size; note: potency is the fitted concentration of half-maximal effect
[6] = Viability counterscreen for antagonist of constitutive androstane receptor (CAR) against the NCATS DSHEA and TCM libraries (AID 1794837); conditions: CAR reporter cell line viability counterscreen, qHTS; series mostly up to 40 µM;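 note: compound exposure lasted 24 h before viability reading; 0% is about no effect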
Summary of the method: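 Cells: HepG2 line carrying CYP2B6 reporter and hCAR, seeded and attached 5 h. Then pin-transferred test substances plus agonist CITCO at 48 uM final; 24 h incubation; fluorogenic viability reagent, 1 h.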

[7] = Viability counterscreen for agonist of constitutive androstane receptor (CAR) against the NCATS DSHEA and TCM libraries (AID 1794838); conditions: HepG2 cell viability counterscreen, CAR agonist assay, co-treated with 0.75 µM CAR antagonist; series mostly up to 40 µM;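 note: HepG2 cells with CYP2B6 reporter and hCAR plus 0.75 µM PK11195 antagonist; cells exposed to compound for 24 h; 0% is about no effect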
Summary of the method: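 Cell health was measured as CellTiter-Fluor signal in HepG2-CYP2B6-hCAR cells treated for 24 h with substances alongside the hCAR antagonist PK11195 (0.75 uM final).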

[8] = target: Rap guanine nucleotide exchange factor 3 (Homo sapiens) (UniProt O95398); assay: Confirmatory qHTS for antagonist of cAMP-regulated guanine nucleotide exchange factor 3 (EPAC1) (AID 1645880); conditions: EPAC1 Rap1B-BODIPY-GDP exchange, fluorescence; series mostly up to 115 µM; note: nearly all actives have a fitted effect of over 55% in size; note: potency is the fitted concentration of half-maximal effect
Summary of the method: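 Nucleotide exchange uses 100 nM EPAC1, 250 nM RAP1B-BODIPY-GDP and 50 uM GDP, with compounds in a concentration-titration series. After 5 min at room temperature, fluorescence (480 nm ex/540 nm em) is read every 5 min for 30 min. Data are normalized to control ATA and DMSO.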

[9] = target: Rap guanine nucleotide exchange factor 3 (Homo sapiens) (UniProt O95398); assay: Confirmatory qHTS for agonist of cAMP-regulated guanine nucleotide exchange factor 3 (EPAC1) (AID 1645881); conditions: EPAC1 Rap1B BODIPY-GDP exchange fluorescence, 100% = cAMP control response; series mostly up to 154 µM;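 note: EPAC1 catalysed release of BODIPY-GDP from Rap1B seen as fluorescence loss; nearly all actives have a fitted effect of over 75% in size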
[10] = target: Rap guanine nucleotide exchange factor 4 (Homo sapiens) (UniProt Q8WZA2); assay: Confirmatory qHTS for agonist of cAMP-regulated guanine nucleotide exchange factor 4 (EPAC2) (AID 1645884); conditions: EPAC2 GEF activity, Rap1B-BODIPY-GDP fluorescence, percent relative to cAMP agonist control; series mostly up to 154 µM;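 note: nucleotide exchange releases bodipy-GDP from Rap1 and this lowers its fluorescence; % is set by controls: 0 for no effect and ±100 for the full control effect; nearly all actives have a fitted effect of over 65% in size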
[11] = target: Rap guanine nucleotide exchange factor 4 (Homo sapiens) (UniProt Q8WZA2); assay: Confirmatory qHTS for antagonist of cAMP-regulated guanine nucleotide exchange factor 4 (EPAC2) (AID 1645885); conditions: EPAC2 Rap1B-BODIPY-GDP exchange fluorescence, biochemical; series mostly up to 114 µM; note: % is set by controls: 0 for no effect and ±100 for the full control effect; nearly all actives have a fitted effect of over 25% in size

Nicotinamide N-methyltransferase (Homo sapiens), sequence (P40261 whole entry, looked up): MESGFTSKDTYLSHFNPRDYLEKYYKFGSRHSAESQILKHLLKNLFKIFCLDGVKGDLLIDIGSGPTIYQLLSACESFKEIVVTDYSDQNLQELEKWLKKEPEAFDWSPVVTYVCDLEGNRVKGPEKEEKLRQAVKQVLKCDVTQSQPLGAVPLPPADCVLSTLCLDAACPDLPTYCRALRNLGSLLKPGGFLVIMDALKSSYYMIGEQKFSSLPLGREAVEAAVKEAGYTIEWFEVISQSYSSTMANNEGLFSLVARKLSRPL
Phenylethanolamine N-methyltransferase (Homo sapiens), sequence (P11086 whole entry, looked up, the tested form may be a part): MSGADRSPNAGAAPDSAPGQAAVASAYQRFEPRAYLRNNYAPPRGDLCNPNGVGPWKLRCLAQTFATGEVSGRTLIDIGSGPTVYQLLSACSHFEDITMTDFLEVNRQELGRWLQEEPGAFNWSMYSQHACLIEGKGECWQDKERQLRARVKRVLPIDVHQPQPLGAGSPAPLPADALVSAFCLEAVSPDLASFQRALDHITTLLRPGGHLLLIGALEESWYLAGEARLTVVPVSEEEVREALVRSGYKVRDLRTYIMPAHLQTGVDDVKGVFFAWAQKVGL
Catechol O-methyltransferase (Homo sapiens), sequence (P21964 whole entry, looked up): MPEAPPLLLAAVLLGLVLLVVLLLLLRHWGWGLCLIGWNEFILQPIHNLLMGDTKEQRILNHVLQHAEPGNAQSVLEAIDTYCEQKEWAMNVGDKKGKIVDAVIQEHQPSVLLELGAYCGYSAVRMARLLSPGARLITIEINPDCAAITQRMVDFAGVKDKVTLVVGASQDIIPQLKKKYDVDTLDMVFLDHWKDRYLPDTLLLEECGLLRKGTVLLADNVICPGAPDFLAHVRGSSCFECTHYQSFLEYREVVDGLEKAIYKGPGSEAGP
Rap guanine nucleotide exchange factor 3 (Homo sapiens), sequence (O95398 whole entry, looked up): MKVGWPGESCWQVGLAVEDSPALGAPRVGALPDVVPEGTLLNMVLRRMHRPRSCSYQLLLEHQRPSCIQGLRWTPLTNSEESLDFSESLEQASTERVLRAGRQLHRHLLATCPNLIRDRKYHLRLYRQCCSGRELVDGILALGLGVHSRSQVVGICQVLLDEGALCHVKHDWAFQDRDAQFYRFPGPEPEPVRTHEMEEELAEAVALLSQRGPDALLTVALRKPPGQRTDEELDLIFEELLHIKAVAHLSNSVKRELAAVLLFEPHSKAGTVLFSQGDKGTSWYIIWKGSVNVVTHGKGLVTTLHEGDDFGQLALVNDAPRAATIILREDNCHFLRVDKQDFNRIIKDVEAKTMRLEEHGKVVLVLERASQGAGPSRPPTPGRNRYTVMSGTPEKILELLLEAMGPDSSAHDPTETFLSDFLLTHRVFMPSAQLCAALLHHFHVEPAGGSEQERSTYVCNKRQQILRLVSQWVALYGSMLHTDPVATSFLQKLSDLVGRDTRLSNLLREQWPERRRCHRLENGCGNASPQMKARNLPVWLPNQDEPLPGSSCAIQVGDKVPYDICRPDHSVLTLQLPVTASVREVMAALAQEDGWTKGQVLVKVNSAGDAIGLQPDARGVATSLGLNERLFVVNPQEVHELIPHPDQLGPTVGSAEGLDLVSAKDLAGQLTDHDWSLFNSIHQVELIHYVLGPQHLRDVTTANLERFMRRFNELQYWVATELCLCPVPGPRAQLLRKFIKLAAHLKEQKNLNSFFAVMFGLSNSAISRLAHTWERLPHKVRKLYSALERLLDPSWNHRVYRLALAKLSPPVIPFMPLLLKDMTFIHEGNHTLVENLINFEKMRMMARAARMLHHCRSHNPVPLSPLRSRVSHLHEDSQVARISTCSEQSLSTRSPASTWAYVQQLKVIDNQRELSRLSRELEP
Rap guanine nucleotide exchange factor 4 (Homo sapiens), sequence (Q8WZA2 whole entry, looked up): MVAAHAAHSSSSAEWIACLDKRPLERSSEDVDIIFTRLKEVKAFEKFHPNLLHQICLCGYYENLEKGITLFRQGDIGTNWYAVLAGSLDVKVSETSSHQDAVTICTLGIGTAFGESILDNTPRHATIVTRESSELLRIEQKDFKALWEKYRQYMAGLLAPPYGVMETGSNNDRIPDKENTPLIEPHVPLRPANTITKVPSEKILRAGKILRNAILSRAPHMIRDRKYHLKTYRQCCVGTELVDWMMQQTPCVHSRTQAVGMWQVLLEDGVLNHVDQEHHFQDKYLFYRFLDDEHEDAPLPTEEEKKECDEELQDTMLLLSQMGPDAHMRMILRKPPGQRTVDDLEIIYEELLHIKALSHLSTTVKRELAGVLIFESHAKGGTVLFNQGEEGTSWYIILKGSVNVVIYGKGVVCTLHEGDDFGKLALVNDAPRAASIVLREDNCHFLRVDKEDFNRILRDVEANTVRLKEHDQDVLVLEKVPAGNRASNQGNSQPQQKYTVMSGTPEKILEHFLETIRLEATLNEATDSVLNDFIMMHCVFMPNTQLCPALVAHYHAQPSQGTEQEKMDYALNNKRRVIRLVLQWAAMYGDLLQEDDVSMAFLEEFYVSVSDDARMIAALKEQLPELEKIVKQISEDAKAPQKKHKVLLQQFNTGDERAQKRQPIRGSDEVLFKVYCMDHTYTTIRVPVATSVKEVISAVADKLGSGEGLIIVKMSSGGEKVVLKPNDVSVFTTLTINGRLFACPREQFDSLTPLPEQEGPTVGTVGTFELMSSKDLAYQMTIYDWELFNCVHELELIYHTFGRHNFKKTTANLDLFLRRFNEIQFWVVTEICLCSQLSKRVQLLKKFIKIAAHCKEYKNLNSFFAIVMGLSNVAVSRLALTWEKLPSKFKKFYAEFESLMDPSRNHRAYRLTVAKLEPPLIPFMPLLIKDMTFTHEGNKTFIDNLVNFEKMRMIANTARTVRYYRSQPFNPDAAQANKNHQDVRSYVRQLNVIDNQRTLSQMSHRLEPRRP

Structure (SMILES): N#Cc1ccc(N2N=C3c4ccc(C(=O)O)cc4CC[C@@H]3[C@@H]2C2CCCC2)cc1Cl
- activity [1]: 7.42%
- activity change, negative = inhibition [2]: -0.344%
- activity [3]: -82.8%
- activity [4]: 0.228%

Structure (SMILES): CC(=O)O[C@H]1[C@@]2(O)C[C@H](C)[C@H](OC(=O)c3ccccc3)[C@@H]2[C@@H](OC(=O)CO)[C@]2(OC(C)=O)C[C@H]3C(=O)C(C)(C)C[C@@H]3[C@@]1(C)[C@H]2OC(C)=O
- Potency [5]: inactive

Structure (SMILES): C=C1C(=O)O[C@@H]2[C@H]3C(C)=CC(=O)C3=C(C)[C@@H](OC(=O)/C(C)=C\C)[C@H](O)[C@@H]12
- Potency [5]: 3.58 µM (active)

Structure (SMILES): C=CC(C)(C)c1[nH]c2ccccc2c1C[C@@H]1NC(=O)[C@H](C)NC1=O
- Potency [5]: inactive

Structure (SMILES): C=C1C(=O)OC2CC(C)C(CCC(C)O)=CCC12 (stereo not drawn)
- Potency [5]: 16.3 µM (active)
- activity [1]: -95.7%
- activity change, negative = inhibition [2]: -4.2%
- activity [3]: -3.12%
- activity [4]: -3.4%

Structure (SMILES): C=C1C(=O)O[C@@H]2/C=C(\CO)CC/C=C(\CO)[C@H](OC(C)=O)C(OC(=O)C(C)CC)C12 (stereo partly drawn)
- Potency [5]: 5.02 µM (active)

Structure (SMILES): CC(C)=CCc1cc2c(cc1O)OC[C@H]1c3ccc(O)cc3O[C@@H]21
- Potency [5]: 14.2 µM (active)

Structure (SMILES): CS/C=C/C(=O)O[C@@H]1CCC2=CC(=O)C(=C(C)C)C[C@]2(C)[C@H]1C
- Potency [5]: 11.3 µM (active)

Structure (SMILES): C=C(C(=O)OC[C@H]1O[C@@H](OC(=O)/C=C/c2ccccc2)[C@H](O)[C@@H](O)[C@@H]1O)C(O)CO (stereo partly drawn)
- Potency [5]: 5.63 µM (active)

Structure (SMILES): CCN(CC)CCCCCCNc1cc(OC)cc2c(C)ccnc12
- Potency [5]: 12.9 µM (active)
- activity [1]: -3.27%
- activity change, negative = inhibition [2]: -0.864%
- activity [3]: 0.614%
- activity [4]: 2.1%

Structure (SMILES): O=C(O)CC(O)(CC(=O)O)C(=O)O
- outcome [6]: inactive
- outcome [7]: inactive

Structure (SMILES): CC1(C)CCC(C)(C)c2cc(C#Cc3ccc(C(=O)O)cc3)ccc21
- Potency [5]: inactive
- activity [1]: -0.825%
- activity change, negative = inhibition [2]: 0%
- activity [3]: -63%
- activity [4]: -5.22%

Structure (SMILES): C[C@@H]1O[C@@H](O[C@H]2[C@@H]3C=CO[C@@H](O[C@@H]4O[C@H](CO)[C@@H](O)[C@H](O)[C@H]4O)[C@@H]3[C@@]3(CO)O[C@@H]23)[C@H](O)[C@H](OC(=O)/C=C/c2ccccc2)[C@H]1O
- Potency [5]: 5.41 µM (active)

Structure (SMILES): N#CSc1cc(SC#N)c(N)nc1N
- activity [1]: -83.2%
- Potency [2]: 4.08 µM (active)
- activity [3]: -72%
- activity [4]: -48.1%

Structure (SMILES): C=C[C@](C)(O)CC[C@H]1C(C)=CC(=O)[C@H]2C(C)(C)CCC[C@]12C
- Potency [5]: 18.3 µM (active)

Structure (SMILES): C=C(C(=O)OC)[C@@H]1CC=C2C=CC(=O)[C@H](C)[C@@]2(C)C1
- Potency [5]: 20.5 µM (active)

Structure (SMILES): O=C(O)c1cc2ccccc2c(Cc2c(O)c(C(=O)O)cc3ccccc23)c1O
- Potency [8]: 4.44 µM (active)
- outcome [9]: inactive
- outcome [10]: inactive
- Potency [11]: inactive

Structure (SMILES): CC(=O)S[C@@H]1CC2=CC(=O)CC[C@]2(C)[C@H]2CC[C@@]3(C)[C@@H](CC[C@@]34CCC(=O)O4)[C@H]12
- Potency [8]: inactive
- outcome [9]: inactive
- outcome [10]: inactive
- Potency [11]: inactive

Source: PubChem BioAssay (NCATS)
